Each structure is given as a SMILES string. In all, about 220,000 compounds went through this assay and about 8,200 (3.7%) were called active. The entries come from a sample that favours actives as a whole. Values without a mark were called inactive.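 The calls were made as follows: active = compounds that reduced the stress-induced luciferase reporter signal by more than about 70% of percent inhibition (limit read from the data); inactive = the rest.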

This experiment in a line: blockers of ER-stress CHOP reporter expression – cell-based, unfolded protein response, luciferase reporter, primary screen (AID 2732).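 Also: 0% = tunicamycin plus vehicle and 100% = wells without tunicamycin.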 The conditions noted are these: CHO-K1 CHOP-promoter luciferase, tunicamycin-induced, 15-18 h; at 10 µM; stronger effect = higher value. A general note: A reporter such as luciferase makes a cellular process visible.
In the case of `NNC(=O)c1cccc(COCC(F)(F)C(F)F)c1`, the inhibition is -3.75%.
As for `Cc1ccc(-c2noc(CN3CCN(Cc4ccccc4)CC3)n2)cc1`, the inhibition was 38.4%.
`Cc1ccc(Nc2c3c(nc4ccccc24)CCC3)cc1`: the inhibition was 17.5%.
As for `COc1ccc(Cn2c(O)c(/C=C3/C=CC=N3)c(=O)[nH]c2=O)cc1`, the figure is 1.57%; as for `N=c1c2c(-c3ccccc3)c(-c3ccccc3)oc2ncn1Cc1ccco1`, 92.2% (active); as for `O=C(Nc1ccc(Cl)cc1)Nc1ccc(Oc2cccnc2)nc1`, 15.6%.
On to `COc1ccc(OCCC(=O)c2ccc(OC)cc2)cc1`, for which the inhibition was -4.29%.
As for `C[C@H](NC(=O)c1nc[nH]c1C(=O)N[C@@H](C)C(=O)OC(C)(C)C)C(=O)OC(C)(C)C`, the inhibition was 1.44%.
The result for `N#Cc1ccc(C(=O)Nc2cccc3cccnc23)c(F)c1` reads -2.37%.
Regarding `Cc1ccc(N2CCN(S(=O)(=O)c3ccc(F)cc3)CC2)c(C)c1`, the inhibition was 47.5%.
As for `CCOC(=O)c1sc2nc(SC)nc(-c3ccccc3)c2c1N`, the figure is -31.5%; as for `Fc1ccc(-n2c(Cc3ccccc3)nnc2SCc2nc(-c3ccc(Cl)cc3)no2)cc1`, 82.2% (active).
As for `CCOc1ccc(N2CC(C(=O)N/N=C/c3sccc3C)CC2=O)cc1` (stereo unspecified), the figure is 17.4%; as for `C=CCn1c(SCn2nnc3ccccc3c2=O)nnc1-c1ccc(Cl)cc1`, 17.8%.
For the compound `CNc1ncnc2c1ncn2[C@@H]1O[C@H](CO)[C@H](O)C1O` (stereo partly specified), the inhibition was 10.8%.
As for `Cc1nn(Cc2ccc(Cl)cc2)c(Cl)c1/C=N/NC(=O)c1cccnc1`, the figure is -12.2%; as for `CSc1sc(C(=O)NC(=O)NCc2cccnc2)c(C)c1-c1ccon1`, 28.4%.
As for `CC1=C(C)CC2C(=O)N(c3cccc4ccccc34)C(=O)C2C1` (stereo unspecified), the figure is 19.9%; as for `COC(=O)c1ccc(Oc2nc(Nc3ccc(F)cc3)nc(N3CCCC3)n2)cc1`, 73.6% (active); as for `COC(=O)C1=CN(C)C=C(C(=O)OC)C1c1ccc(Cl)cc1Cl`, 78.2% (active).
As for `COc1ccc(-c2cn3ccc(C)cc3n2)cc1`, the figure is 59.3%; as for `CC(=O)NC(Cc1ccccc1)C(=O)NC1CCN(c2ncccc2[N+](=O)[O-])CC1` (stereo unspecified), 19.6%.
For the compound `CC(C)(C)C(=O)NC(NC(=S)Nc1ccc(S(N)(=O)=O)cc1)C(Cl)(Cl)Cl` (stereo unspecified), the inhibition is -6.4%.
The result for `CCCN(CC1COc2ccccc2O1)C(=S)Nc1ccc(C)cc1` (stereo unspecified) reads 28.3%; that for `N#Cc1c(N)n(CCOC(=O)c2ccc(Cl)cc2)c2nc3ccccc3nc12`, -17.1%.
The result for `O=C(CCCN1C(=O)/C(=C/c2ccccc2)SC1=S)Nc1ccc(O)cc1` reads 58.8%.

Broadly, the inhibition is the change of the read-out against control, counted positive when it falls.

For the origin of these results see PubChem BioAssay AID2732 (Emory University Molecular Libraries Screening Center, 2010).
